Cdc42 wt GTP – human Cdc42 wildtype GTP binding change, either direction. hit rate 0.2% among 190,000. AID 761. percent activity (GTP binding), % at 10 µM. GST-Cdc42 beads, Bodipy-GTP binding, flow cytometry; actives lie on both sides. P60953;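 active means percent activity GTP binding at least 20 points away from the 100% baseline, either down as inhibitor or up as activator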;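 further: median bead fluorescence of bound Bodipy-FL-GTP at 100 nM; 0% = excess unlabeled GTP control and 100% = no compound control; below 100% means less GTP binding so inhibitor and above means activator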
Target sequence (P60953 whole entry, looked up): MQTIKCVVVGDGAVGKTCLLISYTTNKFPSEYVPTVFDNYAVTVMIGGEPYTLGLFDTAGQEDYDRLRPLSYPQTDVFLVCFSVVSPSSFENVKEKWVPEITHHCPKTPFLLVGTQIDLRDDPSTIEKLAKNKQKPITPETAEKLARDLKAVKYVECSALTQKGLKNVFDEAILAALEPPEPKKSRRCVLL
Rab2A wt mod – changes GTP binding to wildtype dog Rab2A, up or down; GST-Rab2 wt beads, Bodipy-GTP binding, flow cytometry; P61105; GTP binding activity, % at 10 µM; hit rate 0.19% among 190,000; AID 760;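 active means GTP binding activity at least 20 points away from 100%, either lowered or raised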;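 further: 0% = beads with excess unlabeled GTP and 100% = no-compound control corrected for plate trend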
Rab7 wt modul – alters GTP binding to wildtype dog Rab7 | AID 758 | GTP binding activity (percent of control), % at 10 µM | hit rate 0.055% among 190,000 | GST-Rab7 beads, fluorescent GTP binding, flow cytometry; actives lie on both sides; untreated = 100%, excess cold GTP = 0%;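 active means fluorescent GTP binding to Rab7 beads changed by at least 20 points from the 100% baseline, either direction, mostly lower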;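 further: median green fluorescence of bound Bodipy-FL-GTP per Rab7 bead population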
Rac1 wt GTP bind – human Rac1 wildtype GTP binding, inhibitors and activators | P63000 | GST-Rac1 beads, fluorescent GTP binding, flow cytometry; actives lie on both sides; 0 = cold GTP competed, 100 = untreated | hit rate 0.27% among 190,000 | GTP binding activity (% of control), % at 10 µM | AID 757;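 active means GTP binding activity at least 20 points away from the 100% control level, either lower or higher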
HRas wt GTP – modulators of GTP binding to human HRas wildtype | P01112 | GTP binding activity, % at 10 µM | GST-Ras wt beads, Bodipy-FL-GTP binding, flow cytometry; actives lie on both sides | hit rate 0.14% among 190,000;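 active means GTP binding activity at least 20% away from the 100% baseline, either lowered as inhibitor or raised as activator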;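 further: 0% = unlabeled GTP competition control and 100% = no-compound control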
Target sequence (P01112 whole entry, looked up): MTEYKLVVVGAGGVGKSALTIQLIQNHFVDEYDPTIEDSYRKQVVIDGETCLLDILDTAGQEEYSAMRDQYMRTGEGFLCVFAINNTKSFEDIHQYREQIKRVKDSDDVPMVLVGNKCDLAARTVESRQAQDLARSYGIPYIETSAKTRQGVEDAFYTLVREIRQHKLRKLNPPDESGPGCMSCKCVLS
Rac1 mut GTP – human Rac1 activated mutant GTP binding change | percent activity (GTP binding), % at 10 µM | GST-Rac1 activated beads, fluorescent GTP binding, flow cytometry; actives lie on both sides; 100% means binding = to untreated wells | hit rate 0.11% among 190,000;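 active means GTP binding at least 20 percentage points away from the 100% baseline, in either direction, so actives lie on both sides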
Active calls of the source: *; [ ] = another dose, or the depositor's remark. In the library only some 0.4% were active in any assay of this set; here they are far more common.

SMILES	Cdc42 wt GTP	Rab2A wt mod	Rab7 wt modul	Rac1 wt GTP bind	HRas wt GTP	Rac1 mut GTP
CC(=O)Nc1ccc(NC(=O)c2ccccc2C)cc1	103	102	102	105	102	101
O=C(COc1ncnc2cc([N+](=O)[O-])ccc12)NCCc1ccc(Cl)cc1	81	80	92	77*	84	90
O=C(O)CC/C(=C\c1ccccc1[N+](=O)[O-])c1nc2ccccc2s1	73*	76*	90	81	80	74*
C/C=C/c1cc(CN2CCN(c3ccc(OC)cc3)CC2)c(O)c(OC)c1	97	95	97	98	97	99
CC(C)(C)CC(=O)NC(=S)NCc1ccco1	103	103	108	125*[activator]	103	100
Oc1ccc(/C=N/Nc2nc(-c3ccc(Cl)cc3)cc(C(F)(F)F)n2)cc1	100	98	100	102	99	98
O=C(Nc1ccc(Cl)cc1C(F)(F)F)c1ccccc1	102	100	98	103	98	99
CCOc1ccc(CCNC(=O)C2CCCN2C(=O)OCc2ccccc2)cc1OCC (stereo unspecified)	100	103	104	105	102	100
Cc1ccccc1-c1nnc(-c2ccc(Cl)cc2)o1	101	98	97	99	98	97
CCC(CC)c1nnc(NC(=O)c2cc(C(=O)OC)cc([N+](=O)[O-])c2)s1	101	99	101	104	99	95
O=C(O)CCCN1C(=O)/C(=C\c2ccco2)SC1=S	94	97	100	95	96	93
Cc1ccc(S(=O)(=O)c2cc3c(=O)n4ccccc4nc3n(Cc3ccco3)c2=N)cc1C	108	103	103	109	107	103
Cc1ccc(C2=Nc3cccnc3C(c3ccccc3)=NN2)cc1	97	102	105	100	99	94
Cc1c(NS(=O)(=O)c2ccc3c(c2)n(C)c(=O)n3C)c(=O)n(-c2ccccc2)n1C	104	103	98	109	103	102
O=C(c1nnsc1S(=O)(=O)c1ccc(Cl)cc1)N1CCOCC1	105	106	107	106	102	120*[activator]
CCOc1ccc2nc(SCC(=O)N3c4ccccc4Sc4ccccc43)c(C#N)cc2c1	100	100	102	105	102	100
CS(=O)(=O)Nc1ccccc1C(=O)O	102	99	102	105	99	99
C/C(=N\Nc1cc(C)nc(-c2ccccc2)n1)c1cccc([N+](=O)[O-])c1	82	84	89	73*	88	86
O=C(CSc1ccc2nnc(-c3cccc(F)c3)n2n1)N1CCCc2ccccc21	88	89	95	79*	87	89
CCOC(=O)c1sc(NC(=O)CSc2nnc(Cc3ccccc3)o2)c(C#N)c1C	85	78*	83	81	83	76*
O=C(O)Cc1coc2cc3c(cc12)CCC3	91	89	79*	88	88	87
CS(=O)(=O)c1ccc(C(=O)OCc2nnc(-c3ccccc3)o2)cc1[N+](=O)[O-]	76*	85	100	89	87	74*
NC(=O)c1cc2nc(-c3ccco3)cc(C(F)(F)F)n2n1	64*	63*	92	68*	65*	81
CCOc1cccc(CN2CCN(CCc3ccccc3)C(CCO)C2)c1O (stereo unspecified)	87	89	98	88	85	85
COc1nc(Nc2ccc([N+](=O)[O-])cc2)nc(NC2CCCCC2)n1	105	103	106	103	103	105
SMILES	Cdc42 wt GTP	Rab2A wt mod	Rab7 wt modul	Rac1 wt GTP bind	HRas wt GTP	Rac1 mut GTP
O=C(CCCn1c(=S)[nH]c2ccccc2c1=O)NCCSCc1ccccc1	92	96	105	95	97	93
COc1ccc(-n2c(NC(=O)c3ccc(Br)o3)c(C#N)c3nc4ccccc4nc32)cc1	77*	79*	85	79*	81	79*
O=S1(=O)N=C(N=Nc2c(O)[nH]c3ccccc23)c2ccccc21	80	82	96	77*	87	87
CSc1ccccc1NC(=O)CN1CC(C)OC(C)C1 (stereo unspecified)	99	101	103	98	99	97
O=c1[nH]c(N/N=C\c2ccc3c(c2)OCO3)nc2ccccc12	78*	77*	85	67*	80*	86
CC(=O)c1c(N2CCN(C)CC2)nc(=S)n(-c2cc(C)ccc2C)c1C	95	95	95	99	95	94
O=c1c2ccccc2nc2c3ccccc3c(NCc3ccco3)nn12	67*	66*	88	77*	68*	81
N=c1oc2ccc3ccccc3c2cc1-c1nc(-c2ccccc2)cs1	83	79*	92	79*	82	82
Cc1cc2nc(SCC(=O)Nc3ccccc3C(=O)O)[nH]c2cc1C	94	93	92	93	93	90
CC1(C)Cc2c(sc(NC(=O)c3ccc(Br)o3)c2C#N)CO1	148*[activator]	112	99	167*[activator]	104	118
CCOc1ccccc1NC(=O)CSc1ccc([N+](=O)[O-])cc1	97	99	102	97	97	95
CN(C(=O)COc1ccccc1C(=O)NCCOc1ccccc1)c1ccccc1	100	99	102	102	100	99
O=C(CCCN1C(=O)/C(=C/c2ccccc2Cl)SC1=S)NNC(=O)c1ccccc1Cl	97	100	101	101	98	100
CC(=O)Nc1ccnc(-c2cccnc2)n1	93	95	99	96	96	95
Cc1ccc(C)c(NC(=S)N(Cc2ccc(Cl)cc2)Cc2ccc(C(=O)O)cc2)c1	99	98	96	104	100	94
CCOC(=O)c1ccc(N=Nc2c(C)c(C#N)c(O)[nH]c2=O)cc1	91	93	103	90	95	91
O=C(c1ccc2c(c1)OCO2)C1CCCN(C2CCN(CCc3ccccc3)CC2)C1 (stereo unspecified)	96	97	96	99	98	99
CCOC(=O)c1[nH]ncc1CN1CCCC(C(=O)c2ccc(C(C)(C)C)cc2)C1 (stereo unspecified)	99	99	97	100	99	97
O=C(O)CC/C(=C\c1cccc(NC(=O)c2ccccc2Cl)c1)c1nc2ccccc2s1	87	92	98	93	92	88
Cc1ccc(Sc2c(C)nn(C(=O)C3CC3)c2C)cc1	82	81	90	78*	84	79*
